Laboratory results: PubChem BioAssay AID624405 (Broad Institute, 2012)
The campaign covered roughly 1,900 compounds. About 250 (13%) were called active. Roughly 4% stayed inconclusive and do not appear here.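 The calls were made as follows: active = fitted curve reaches 40% rescue activity at or below the top valid dose, in every test run; inconclusive = test runs disagree, some active and some inactive; inactive = every run misses the threshold or moves the wrong way.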 A selection follows. Results with a measured potency or affinity are listed apart.

Assay: suppressors of statin myotoxicity in myotubes, dose response, cell-based, C2C12 myotubes, ATP luminescence, cherry pick (AID 624405);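 also: myotubes are challenged with simvastatin at 10 µM to lower ATP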
Details: C2C12 myotubes + simvastatin, 48 h, scaled: DMSO wells 0, geranylgeraniol wells 100; series mostly up to 19.5 µM; rescue activity (ATP increase): at the top concentration

Row | SMILES | rescue activity (ATP increase)
1 | Cc1csc2nc(CNC(=O)c3cccc(C(F)(F)F)c3)cn12 | 0.276% (inactive)
2 | O=C(NCC(=O)N(Cc1cccs1)C(C(=O)NC1CCCCC1)c1cccnc1)c1ccco1 (stereo not drawn) | 20.5% (inactive)
3 | O=C(Nc1ccccc1Cl)N1C[C@H]2[C@@H](c3ccccc31)[C@@H](CO)N2Cc1ccccc1 | -27.8% (inactive)
4 | COc1ccc(N2C(=O)CSC23C(=O)Nc2ccccc23)cc1 (stereo not drawn) | -5.68% (inactive)
5 | C[C@@H]1CCCCO[C@H](CN(C)S(=O)(=O)c2ccc(Cl)cc2)[C@H](C)CN([C@H](C)CO)C(=O)c2cc(NS(C)(=O)=O)ccc2O1 | -3.42% (inactive)
6 | C[C@H](CO)N1C[C@H](C)[C@@H](CN(C)Cc2ccc(C(F)(F)F)cc2)Oc2ccc(NC(=O)C3CCCCC3)cc2CC1=O | 8.41% (inactive)
7 | N#Cc1ccc(C(=O)NCC(c2ccco2)N2CCCCC2)cc1 (stereo not drawn) | 0.531% (inactive)
8 | CC(C)(C)n1nnnc1C(c1cccnc1)N1CCN(c2ccccc2F)CC1 (stereo not drawn) | -17.2% (inactive)
9 | CCOC(=O)c1sc(NCC2CCCO2)nc1C (stereo not drawn) | 52.4% (inactive)
10 | Cc1noc(C)c1S(=O)(=O)Nc1cccc2c1O[C@@H](CN(C)S(C)(=O)=O)[C@@H](C)CN([C@H](C)CO)C2=O | -9.16% (inactive)
11 | C[C@@H]1CN([C@@H](C)CO)C(=O)c2cccc(NC(=O)c3ccc(-c4nccs4)cc3)c2O[C@@H]1CN(C)Cc1ccc(C(F)(F)F)cc1 | 49.7% (inactive)
12 | CC(C)(C)C(=O)Nc1ccc(C(=O)NCc2cccnc2)cc1 | -47% (inactive)
13 | COc1cc(OC)cc(C(=O)NCc2cccnc2)c1 | 0.241% (inactive)
14 | COc1cnc(N(C)C)nc1Sc1ccc(Cl)cc1 | -4.1% (inactive)
15 | CCOC(=O)c1nnc(-c2ccc(C)cc2)nc1Sc1ccc(Cl)cc1 | 28% (inactive)
16 | COc1ccc(S(=O)(=O)Nc2ccc3c(c2)C(=O)N([C@@H](C)CO)C[C@@H](C)[C@H](CN(C)S(=O)(=O)c2ccc(F)cc2)OCCCC[C@@H](C)O3)cc1 | -17.1% (inactive)
17 | COc1ccc(C(=O)c2nc3c(n2O)CCCC3)cc1OC | -2.59% (inactive)
18 | Cc1ccc2nc(-c3cccc(NC(=O)c4ccc5c(c4)OCCO5)c3)oc2c1 | -48.7% (inactive)
19 | Cc1ccc(-c2csc(-c3c[nH]c4ccccc34)n2)cc1 | -86.9% (inactive)
20 | COc1ccc(-c2noc(CCCC(=O)NCCc3ccccc3)n2)cc1OC | 91.3% (inactive)
21 | CC(C)NC(=O)N(C)C[C@@H]1Oc2ccc(NC(=O)Nc3cccc4ccccc34)cc2CC(=O)N([C@@H](C)CO)C[C@@H]1C | 10% (inactive)
22 | O=C(NCC(=O)N(Cc1ccccc1)C(C(=O)NC1CCCCC1)c1ccco1)c1ccco1 (stereo not drawn) | 18% (inactive)
23 | COc1ccc(CNC(=O)C2CCCN(S(=O)(=O)c3ccc4c(c3)CCCN4C(C)=O)C2)cc1 (stereo not drawn) | 14.2% (inactive)
24 | COc1ccc(CNS(=O)(=O)c2ccc3c(c2)CCN3C(=O)C2CCC2)cc1 | 9.75% (inactive)
25 | C[C@@H]1CCCCO[C@@H](CN(C)S(=O)(=O)c2ccc(Cl)cc2)[C@H](C)CN([C@@H](C)CO)C(=O)c2cc(NS(C)(=O)=O)ccc2O1 | -0.084% (inactive)
26 | CC(C)COc1nc2ccccc2c(=O)n1OCC(=O)O | -5.81% (inactive)

Row | SMILES | rescue activity (ATP increase)
27 | CC(C)C#Cc1ccc2c(c1)O[C@@H](CN(C)C(=O)C1CCC1)[C@@H](C)CN([C@@H](C)CO)S2(=O)=O | 10.8% (inactive)
28 | NNC(=O)c1nn(-c2ccc(Cl)cc2)cc1O | 25.5% (inactive)
29 | COc1ccc(-n2cnc3cc(NCc4cccs4)ccc32)cc1 | -27.2% (inactive)
30 | C[C@H](CO)N1C[C@H](C)[C@@H](CN(C)Cc2ccc(Cl)c(Cl)c2)Oc2ccc(NC(=O)CCC(F)(F)F)cc2CC1=O | 20.8% (inactive)
31 | Cc1ccc(S(=O)(=O)n2nc(-c3ccco3)nc2SCc2ccccc2)cc1 | -2.62% (inactive)
32 | O=S(=O)(NCC1CCN(S(=O)(=O)c2ccccc2)CC1)c1ccccc1 | -17.4% (inactive)
33 | CCOC(=O)[C@H]1[C@H]2COc3ccc(Cl)cc3[C@@H]2N2C(=O)c3ccccc3NC(=O)[C@@]12C | -1.05% (inactive)
34 | O=C(CNS(=O)(=O)c1ccc(Br)s1)N1CCN(c2ncccn2)CC1 | 16.1% (inactive)
35 | Cc1nc2ccc(S(=O)(=O)NCC(=O)N3CCCC(C)C3)cc2s1 (stereo not drawn) | -5.12% (inactive)
36 | C[C@H]1CN([C@@H](C)CO)C(=O)Cc2cc(NC(=O)CCC(F)(F)F)ccc2O[C@@H]1CN(C)Cc1ccc(Oc2ccccc2)cc1 | 14.4% (inactive)
37 | COc1ccc(CCNC(=O)c2ccc(N3CCCC3=O)cc2)cc1 | -3.21% (inactive)
38 | COc1ccc(CNC(=O)CCOc2ccc(C(C)(C)C)cc2)cc1 | 1.89% (inactive)
39 | Cc1ccc(Cl)cc1NC(=O)COC(=O)CC1CC2CCC1C2 (stereo not drawn) | 15.8% (inactive)
40 | COc1cccc(S(=O)(=O)N(C)C[C@H]2OCc3ccccc3-c3c(n(C)c4ccccc34)C(=O)N([C@H](C)CO)C[C@H]2C)c1 | -1.38% (inactive)
41 | COc1ccc(CN(C)C[C@@H]2Oc3ccc(NS(=O)(=O)c4ccccc4)cc3CC(=O)N([C@H](C)CO)C[C@H]2C)cc1 | 23.7% [at 21 µM] (inactive)
42 | CCOC(=O)N1CCN(C2CC(=O)N(c3ccc(Oc4ccccc4)cc3)C2=O)CC1 (stereo not drawn) | -10.9% (inactive)
43 | CCOC(=O)N1CCN(c2ccccc2O)CC1 | 30.5% (inactive)
44 | C[C@@H]1CN([C@H](C)CO)C(=O)c2cc(NS(C)(=O)=O)ccc2O[C@@H](C)CCCCO[C@@H]1CN(C)Cc1ccc(Cl)c(Cl)c1 | 9.34% (inactive)
45 | COc1ccc(C(=O)N2C[C@H]3[C@@H](c4ccccc42)[C@@H](CO)N3Cc2ccccc2)cc1 | -1.57% (inactive)
46 | CCN(CC)c1nc(C#N)cc(-c2ccc(OC)cc2)n1 | -121% (inactive)
47 | C[C@H](CO)N1C[C@H](C)[C@@H](CN(C)C(=O)Nc2ccccc2)Oc2ncc(C#CC3CCCC3)cc2C1=O | 10.3% (inactive)
48 | C[C@H](CO)N1C[C@H](C)[C@@H](CN(C)C(=O)Nc2cccc3ccccc23)OCCCC[C@H](C)Oc2ccc(NC(=O)Nc3ccc4c(c3)OCO4)cc2C1=O | -8.78% (inactive)
49 | Cc1ccc(S(=O)(=O)Nc2ccc3c(c2)C(=O)N([C@H](C)CO)C[C@@H](C)[C@H](CN(C)Cc2ccc(Cl)c(Cl)c2)O3)cc1 | 28.3% [at 21 µM] (inactive)
50 | CCOC(=O)C1=C(C)Nc2ccccc2N=C1NC(=O)c1cccc(S(=O)(=O)N(C)C)c1 | -13.1% (inactive)
51 | COc1ccc(C(=O)N2C[C@@H]3[C@H](c4ccccc42)[C@H](CO)N3Cc2ccccc2)cc1 | 4.22% (inactive)
52 | COC(=O)C1(C(=O)OC)NOC2C(=O)N(c3ccc(Cl)cc3Cl)C(=O)C21 (stereo not drawn) | 10% (inactive)

Row | SMILES | rescue activity (ATP increase)
53 | C[C@@H](NC(=O)C[C@@H]1CC[C@@H]2[C@H](COC[C@H](O)CN2Cc2ccc(C(F)(F)F)cc2)O1)c1ccccc1 | 32% (inactive)
54 | COc1ccc(S(=O)(=O)Nc2ccc3c(c2)C(=O)N([C@H](C)CO)C[C@H](C)[C@H](CN(C)S(=O)(=O)c2ccc(F)cc2)OCCCC[C@H](C)O3)cc1 | 9.35% (inactive)
55 | CCC(C)(CCNC(=O)Cc1ccccc1)c1ccccc1OC (stereo not drawn) | 7.25% (inactive)
56 | C[C@H](CO)N1C[C@H](C)[C@@H](CN(C)Cc2ccc(-c3ccccc3)cc2)Oc2ccc(NC(=O)Cc3ccccc3)cc2CC1=O | 28.4% (inactive)
57 | C[C@H]1CN([C@@H](C)CO)C(=O)Cc2cc(NC(=O)CCCCCC(=O)Nc3ccccc3N)ccc2O[C@@H]1CN(C)Cc1ccc(-c2ccccc2)cc1 | 24.2% (inactive)
58 | C[C@H](CO)N1C[C@H](C)[C@@H](CN(C)Cc2ccc(-c3ccccc3)cc2)Oc2ccc(NC(=O)CCCCCC(=O)Nc3ccccc3N)cc2CC1=O | 32% (inactive)
59 | Cc1noc(C)c1S(=O)(=O)Nc1ccc2c(c1)C(=O)N([C@@H](C)CO)C[C@@H](C)[C@@H](CN(C)S(=O)(=O)c1ccc(Cl)cc1)OCCCC[C@H](C)O2 | -4.86% (inactive)
60 | c1ccc2c(c1)CNC1(CCCCC1)C2 | -4.96% (inactive)
61 | COc1ccc(S(=O)(=O)Nc2ccc3c(c2)C(=O)N([C@@H](C)CO)C[C@@H](C)[C@@H](CN(C)C(=O)Nc2cccc4ccccc24)OCCCC[C@H](C)O3)cc1 | 10.9% (inactive)
62 | C[C@@H]1CN([C@H](C)CO)C(=O)Cc2cc(NC(=O)Nc3cccc4ccccc34)ccc2O[C@H]1CN(C)CC1CCCCC1 | 15.5% (inactive)
63 | COc1ccc(S(=O)(=O)Nc2cccc3c2O[C@@H](CN(C)Cc2ccc(Oc4ccccc4)cc2)[C@@H](C)CN([C@@H](C)CO)C3=O)cc1 | 15.9% (inactive)
64 | C[C@H]1CCCCO[C@H](CN(C)C(=O)C2CCCCC2)[C@@H](C)CN([C@@H](C)CO)C(=O)c2cc(NC(=O)NC3CCCCC3)ccc2O1 | 17.2% [at 21 µM] (inactive)
65 | C[C@H]1CCCCO[C@@H](CN(C)S(=O)(=O)c2ccc(Cl)cc2)[C@@H](C)CN([C@@H](C)CO)C(=O)c2cc(NS(C)(=O)=O)ccc2O1 | -7.17% (inactive)
66 | C[C@@H]1CN([C@@H](C)CO)C(=O)c2cc(NC(=O)Nc3ccc(C(F)(F)F)cc3)ccc2O[C@H]1CN(C)Cc1ccc(C(=O)Nc2ccccc2N)cc1 | 10.1% (inactive)
67 | C[C@H](CO)N1C[C@H](C)[C@@H](CN(C)Cc2ccc(C(=O)Nc3ccccc3N)cc2)Oc2ccc(NC(=O)Nc3ccc(C(F)(F)F)cc3)cc2C1=O | 2.2% [at 18 µM] (inactive)
68 | C[C@@H]1CN([C@H](C)CO)C(=O)c2cc(NC(=O)Nc3ccc(C(F)(F)F)cc3)ccc2O[C@@H]1CN(C)Cc1ccc(C(=O)Nc2ccccc2N)cc1 | 29% [at 21 µM] (inactive)
69 | C[C@@H]1CN([C@H](C)CO)C(=O)Cc2cc(N(C)C)ccc2O[C@H]1CN(C)Cc1ccc(C(=O)Nc2ccccc2N)cc1 | 19.2% (inactive)
70 | CC1=CCn2c(=O)c3ccccc3c(=O)n2C1 | 38.7% (inactive)
71 | CCOC(=O)c1cc2ccc(OC)c(OC)c2c(=O)s1 | -8.38% (inactive)
72 | COc1ccc(N(Cc2cc(=O)[nH]c3ccccc23)C(=O)c2ccco2)cc1 | 5.33% (inactive)
73 | Cc1ccnc2nc(C(=O)OCC(=O)c3ccccc3)nn12 | -9.66% (inactive)
74 | Cc1cc(C(=O)COC(=O)CN=C2NS(=O)(=O)c3ccccc32)c(C)n1CCc1ccc(Cl)cc1 | -2.48% (inactive)
75 | C[C@@H]1CN([C@H](C)CO)C(=O)c2cccc(NC(=O)C3CCCCC3)c2O[C@H]1CN(C)S(=O)(=O)c1ccc(Cl)cc1 | -3.58% (inactive)
76 | O=C(c1cnn2c(C(F)F)cc(-c3ccccc3)nc12)N1CCc2ccccc21 | -40% (inactive)
77 | CCOC(=O)c1cc(=O)n(Cc2ccccc2C)c2ccccc12 | 20.2% (inactive)
78 | CCC(C)NC(=O)Cn1c(=O)n(CCCC(=O)NCc2ccccc2Cl)c(=O)c2ccccc21 (stereo not drawn) | -3.94% (inactive)
